Giardia FBPA inh – qHTS Assay for Inhibitors of Fructose-1,6-bisphosphate Aldolase from Giardia Lamblia; purified Giardia FBPA; Potency, µM (series often up to 59.6 µM), inactives show at the top dose activity, negative = inhibition, actives largely listed as inhibitors; 290,000 compounds, 0.71% hits; further: potency means the concentration at half of the fitted maximal effect; nearly all actives have a fitted effect of over 55% in size
Target sequence (A8B2U2 whole entry, looked up): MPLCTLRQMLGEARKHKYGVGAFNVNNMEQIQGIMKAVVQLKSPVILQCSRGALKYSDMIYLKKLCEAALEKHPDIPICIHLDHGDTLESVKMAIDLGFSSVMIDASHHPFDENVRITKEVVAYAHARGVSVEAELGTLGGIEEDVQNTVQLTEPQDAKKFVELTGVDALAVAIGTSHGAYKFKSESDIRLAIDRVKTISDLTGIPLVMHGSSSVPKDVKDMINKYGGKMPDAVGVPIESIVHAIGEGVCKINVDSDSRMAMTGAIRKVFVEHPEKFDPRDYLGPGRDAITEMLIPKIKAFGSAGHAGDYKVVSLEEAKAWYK
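40 nM FBPA preincubated 10 min at RT with compound (up to 57.5 uM final), then substrate plus GAPDH/TPI/NAD/arsenate coupling and diaphorase/resazurin added. Fluorescence read after 20 min at RT, 525/598 nm.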
RE007 growth inh – qHTS Assay for Inhibitors of the HIV-1 protein Vpr. S. pombe RE007 Vpr strain, BacTiter-Glo ATP luminescence, 24 h. Potency, µM (doses to about 92.2 µM), for the others: top-dose activity change, negative = less growth, hits mostly inhibitors. 360,000 compounds, 0.21% hits; active means well fitted falling curve with a large enough effect; inconclusive means small, poorly fitted or top-dose-only effect; inactive means no such curve, though single readings can be large or run the other way; further: potency means the concentration at half of the fitted maximal effect; nearly all actives have a fitted effect of over 50% in size
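Fission yeast RE007 carrying one integrated HIV-1 vpr copy, seeded at OD 0.01 in PMG+AL medium with 23 nL pinned compound. Grown 24 h at 30 degrees; viability read by BacTiter-Glo luminescence after 5 min.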
HCMV inh – qHTS Assay for inhibitors of the human cytomegalovirus (HCMV) | HFF cells, HCMV-luciferase reporter, 72 h; active compounds read low | activity change, negative = inhibition, % at 57.5 µM | 410,000 compounds, 4.5% hits | AID 1259415, 2018; in the data active means activity change below about -60%; inconclusive means no clear call, values can overlap the other calls; inactive means above about -39%
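After 16 h attachment at 37C, HFF cells received test compound and HCMV-luciferase (1 PFU/cell); reporter luminescence read 72 h later, data normalized against buffer-only and known inhibitor Salinomycin.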
Sm TGR inh – qHTS Assay for the Inhibitors of Schistosoma Mansoni Peroxiredoxins | Schistosoma mansoni thioredoxin glutathione reductase (TGR), Q962Y6 | purified TGR, DTNB reduction, TNB absorbance 405 nm | Potency, µM (titrated, usually from 114 µM), inactives show top-dose activity change, negative = inhibition, actives largely listed as inhibitors | 360,000 compounds, 3% hits | AID 485364, 2010; further: potency means the concentration at half of the fitted maximal effect; nearly all actives have a fitted effect of over 60% in size
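First, TGR (20 nM dispensed) and NADPH were mixed with compound. Second, a 15 min room-temperature incubation followed. Third, further NADPH and then DTNB were added to start the reaction. Finally, TNB absorbance was monitored kinetically.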
TbPYK inhibitor – qHTS of Trypanosoma Brucei Inhibitors | AID 624173, 2012 | TbPYK enzyme, Kinase-Glo Plus ATP luminescence, 45 min | Potency, µM (highest dose often 76.8 µM), inactives show top-dose activity, negative = inhibition, actives largely listed as inhibitors | 410,000 compounds, 0.12% hits | pyruvate kinase (Trypanosoma brucei), Q57TT1; further: potency means the concentration at half of the fitted maximal effect; nearly all actives have a fitted effect of over 50% in size
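Activity of T. brucei pyruvate kinase was followed by Kinase-Glo Plus luminescence after the enzyme reacted 45 min at room temperature with 130 uM ADP (final) and substrate. Test compounds were added before ADP at multiple concentrations.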
FMDV inh – High Throughput Screening for Foot and Mouth Disease Virus Antivirals; Potency, µM (titrated, usually from 57.9 µM), inactives show at the top dose activity change, negative = inhibition, most hits filed as inhibitors; FMDV antiviral cell-based qHTS; 410,000 compounds, 1.2% hits; calls by dose curve; tested in HEK293T cells; further: read-out not given here; potency means the concentration at half of the fitted maximal effect; nearly all actives have a fitted effect of over 45% in size
* marks the source's active call; other numbers are inactive results; ? = inconclusive; nt = no result shown. Shown are actives, neighbours in structure and some others; about 7.7% of the full set was active somewhere. Unless noted, the call rests on the fitted dose curve; in most records, active means well fitted curve in the direction sought with a large enough effect; inconclusive means small, poorly fitted or top-dose-only effect, or another doubt; inactive means no such curve, though single readings can be large; an effect the other way counts as inactive or inconclusive. On the % scale 0 is the no-effect control and ±100 the full control effect.

SMILES	Giardia FBPA inh	RE007 growth inh	HCMV inh	Sm TGR inh	TbPYK inhibitor	FMDV inh
COC(=O)c1cccc(Nc2nn3c(=O)c4cc5c(cc4nc3s2)OCO5)c1	nt	nt	6.5	0.4%	-2.5%	-19.3%
Cc1cc(O)c(C=O)c2c1C(=O)Oc1c(CO)c(O)c3c(c1O2)C(O)OC3=O (stereo not given)	?	4.2%	nt	14.1µM*	2.5%	-10.3%
O=C(O)c1cccc(NC2=C(Cl)C(=O)c3ccccc3C2=O)c1	?	-8.8%	-99.6*	1.58µM*	-3.2%	?
Cc1ccc(OC(=O)c2ccc(Cl)c([N+](=O)[O-])c2)cn1	-1.5%	-8.4%	46.5	50.1µM*	-7.9%	-17.7%
O=C(CSC1CS(=O)(=O)c2cc([N+](=O)[O-])ccc21)NNC(=O)c1ccc(Cl)cc1 (stereo not given)	6.6%	-17.0%	4.4	15.8µM*	3.3%	-23.0%
Cc1cc(C)cc(-n2c(SCC(=O)Nc3cccc(F)c3)nc3c([nH]c4ccccc43)c2=O)c1	nt	nt	7.7	-1.3%	-2.9%	?
COc1ccc(NC(=O)NC2CCCc3ccccc32)c(OC)c1 (stereo not given)	10.8%	4.3%	-4.6	-1.9%	0.2%	-22.7%
Cn1cc(/C=C/c2cc[n+](C)cc2)c2cc(F)ccc21	?	?	nt	4.6%	-22.1%	?
O=C(NCCc1csc(-c2ccccc2)n1)c1c(F)cccc1Cl	-9.2%	14.1%	-69.6*	1.1%	-0.3%	12.7%
CCOC(=O)c1cccc2c1-c1ccccc1/C2=N/O	0.6%	-7.3%	-71.0*	8.9%	-10.3%	nt
Cc1cc(S(=O)(=O)NCc2ccncc2)c(C)cc1Br	nt	-7.3%	-87.5*	-1.1%	-9.3%	-3.0%
COc1cccc([C@@H]2Oc3ccc(OC)cc3C(=O)[C@H]2OC(=O)NCc2ccco2)c1	-1.0%	nt	nt	nt	nt	nt
Cc1nn(CC(=O)Nc2ccc3c(c2)OCO3)c(C)c1Cl	nt	1.2%	17.1	-14.6%	-5.3%	30.1%
O=C(CN1C(=O)COc2ccc(Cl)cc21)Nc1ccc(F)cc1	nt	nt	-7.9	4.3%	-1.1%	-9.8%
CCOc1ccccc1NS(=O)(=O)c1ccc2oc(=O)c3ncn(C)c3c2c1	nt	nt	20.9	-10.0%	-8.3%	0.0%
CCCOc1ccc(N2C(=O)C3ON(c4ccccc4)C(CCC)C3C2=O)cc1 (stereo not given)	0.2%	?	?	22.4µM*	-10.5%	?
CCOC(=O)/C=C/[C@@H](CCc1ccccc1)NC(=O)C(F)(F)F	nt	nt	-11.6	nt	nt	nt
CCOC(=O)c1cnc(-n2nc(C)cc2C)nc1NC1CCCC1	-2.7%	-3.2%	-107.7*	14.5%	-21.7%	?
COc1cccc(CNc2nc3cc(-c4ccc(OC)c(OC)c4)sc3c(=O)n2C)c1	nt	-14.2%	21.0	nt	-0.5%	?
Cc1ccc(C)n1-c1ccc(-c2ccnc(N)n2)cc1	0.7%	-4.3%	-66.4*	25.1µM*	-2.3%	?
COc1ccc(F)cc1CN1CCN(c2ncnc3scc(-c4ccccc4)c23)CC1	1.2%	1.6%	-75.4*	3.8%	-5.2%	?
CCOc1cccc2cc(-c3nc4sc5c(c4c(=O)[nH]3)CCC(C(C)(C)C)C5)c(=O)oc12 (stereo not given)	nt	nt	-33.3	0.1%	-1.1%	-19.1%
CCN1/C(=C/c2ccc3cc(C)ccc3[n+]2CC)Sc2ccccc21	17.6%	?	-101.8*	3.4%	-15.8%	20µM*

Source: PubChem BioAssay
